In PubChem BioAssay (EPA / NIEHS):
Calls of active or inactive are those of the source. The calls were made as follows: active = hit-call score of the fitted dose curve at least 0.9, where 1 is the maximum; inactive = score below 0.9.

Legend:
Conditions in all cases: mRNA level, 48 h; actives raise or lower the signal
[1] = read-out: Cyclin D1 (CCND1), CCND1 (gene 595); test: LTEA_HepaRG_CCND1: Life Technologies and Expression Analysis (LTEA) Assay for Cyclin D1 (CCND1) using HepaRG (AID 2283451)
Summary of the method: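 qRT-PCR (Fluidigm 96.96 array) read-out of transcript level, housekeeping-normalized (ACTB/GAPDH/POLR2A). HepaRG cells, 48 h chemical exposure, 8-point half-log series from 100 uM, 0.5% DMSO vehicle; gain or loss relative to DMSO baseline.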

[2] = read-out: catalase (CAT), CAT (gene 847); test: LTEA_HepaRG_CAT: Life Technologies and Expression Analysis (LTEA) Assay for catalase (CAT) using HepaRG (AID 2283452)
Summary of the method: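 HepaRG cells in serum-free induction medium, 0.5% DMSO vehicle, exposed 48 h in duplicate over 8 half-log concentrations from 100 uM. CAT mRNA measured by qRT-PCR, normalized to ACTB, GAPDH, POLR2A; bidirectional fit versus DMSO.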

[3] = read-out: flavin-containing dimethylaniline monooxygenases 3 (FMO3), FMO3 (gene 2328); test: LTEA_HepaRG_FMO3: Life Technologies and Expression Analysis (LTEA) Assay for flavin-containing dimethylaniline monooxygenases 3 (FMO3) using HepaRG (AID 2283453)
Summary of the method: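 Differentiated HepaRG cells in serum-free induction medium, exposed 48 h in duplicate to 8 half-log concentrations up to 100 uM in 0.5% DMSO. FMO3 mRNA by qRT-PCR, normalized to ACTB, GAPDH, POLR2A; bidirectional fit vs DMSO.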

[4] = read-out: Cytochrome P450 (CYP1A1), CYP1A1 (gene 1543); test: LTEA_HepaRG_CYP1A1: Life Technologies and Expression Analysis (LTEA) Assay for Cytochrome P450 (CYP1A1) using HepaRG (AID 2283454)
Summary of the method: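 qRT-PCR read-out: CYP1A1 transcript normalized to three housekeeping genes, fitted bidirectionally against 0.5% DMSO vehicle baseline. Human HepaRG cells, 48 h chemical exposure, 8-point half-log series topping at 100 uM.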

[5] = read-out: CFLAR gene, CFLAR (gene 8837); test: LTEA_HepaRG_CFLAR: Life Technologies and Expression Analysis (LTEA) Assay for CFLAR gene using HepaRG (AID 2283455)
Summary of the method: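 Differentiated HepaRG cells in serum-free induction medium were exposed 48 h in duplicate to eight half-log concentrations up to 100 uM in 0.5% DMSO; mRNA measured by TaqMan qRT-PCR, normalized to ACTB, GAPDH, POLR2A; bidirectional fitting versus DMSO.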

[6] = read-out: Forkhead box O1 (FOXO1), FOXO1 (gene 2308); test: LTEA_HepaRG_FOXO1: Life Technologies and Expression Analysis (LTEA) Assay for Forkhead box O1 (FOXO1) using HepaRG (AID 2283456)
Summary of the method: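 Differentiated HepaRG cells, in serum-free induction medium with 0.5% DMSO, exposed 48 h in duplicate to 8-point half-log series from 100 uM. FOXO1 mRNA measured by TaqMan qRT-PCR, normalized to ACTB, GAPDH, POLR2A; bidirectional fit versus DMSO.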

[7] = read-out: growth arrest and DNA damage 45 (GADD45A), GADD45A (gene 1647); test: LTEA_HepaRG_GADD45A: Life Technologies and Expression Analysis (LTEA) Assay for growth arrest and DNA damage 45 (GADD45A) using HepaRG (AID 2283458)
Summary of the method: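 Cells plated and cultured 48 h, switched to serum-free induction medium, then dosed for 48 h (100 uM top, half-log dilutions, 0.5% DMSO). RNA was isolated and transcript measured by Fluidigm qRT-PCR.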

[8] = read-out: Forkhead box O3 (FOXO3), FOXO3 (gene 2309); test: LTEA_HepaRG_FOXO3: Life Technologies and Expression Analysis (LTEA) Assay for Forkhead box O3 (FOXO3) using HepaRG (AID 2283459)
Summary of the method: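 Differentiated human HepaRG cells, 48 h post-plating, exposed in duplicate for 48 h in serum-free induction medium; 8-point half-log series from 100 uM in 0.5% DMSO. FOXO3 mRNA by TaqMan qRT-PCR, normalized to ACTB/GAPDH/POLR2A; bidirectional fit versus DMSO.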

[9] = read-out: ABC Transporter (ABCB1), ABCB1 (gene 5243); test: LTEA_HepaRG_ABCB1: Life Technologies and Expression Analysis (LTEA) Assay for ABC Transporter (ABCB1) using HepaRG (AID 2283460)
Summary of the method: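 HepaRG cells exposed in duplicate for 48 h in serum-free induction medium to eight half-log concentrations up to 100 uM in 0.5% DMSO. ABCB1 mRNA quantified by qRT-PCR, normalised to ACTB, GAPDH and POLR2A; fitted bidirectionally versus DMSO.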

[10] = read-out: growth arrest and DNA damage 45 (GADD45B), GADD45B (gene 4616); test: LTEA_HepaRG_GADD45B: Life Technologies and Expression Analysis (LTEA) Assay for growth arrest and DNA damage 45 (GADD45B) using HepaRG (AID 2283461)
Summary of the method: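 qRT-PCR read-out (Fluidigm TaqMan, housekeeping-normalized) of mRNA change in human HepaRG cells after 48 h chemical exposure; 8-point curve, top 100 uM, half-log steps, 0.5% DMSO vehicle; gain or loss fitted relative to DMSO baseline.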

[11] = read-out: ABC Transporter (ABCC3), ABCC3 (gene 8714); test: LTEA_HepaRG_ABCC3: Life Technologies and Expression Analysis (LTEA) Assay for ABC Transporter (ABCC3) using HepaRG (AID 2283462)
Summary of the method: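 qRT-PCR read-out of ABCC3 transcript, normalized to three housekeeping genes (ACTB, GAPDH, POLR2A), after 48 h chemical exposure of human HepaRG cells. Eight half-log concentrations, highest 100 uM, in 0.5% DMSO; gain or loss fitted relative to DMSO baseline.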

[12] = read-out: ABC Transporter (ABCB11), ABCB11 (gene 8647); test: LTEA_HepaRG_ABCB11: Life Technologies and Expression Analysis (LTEA) Assay for ABC Transporter (ABCB11) using HepaRG (AID 2283463)
Summary of the method: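 Differentiated human HepaRG cells in serum-free induction medium, dosed in duplicate for 48 h. Eight-point half-log series from 100 uM in 0.5% DMSO; ABCB11 mRNA by qRT-PCR, normalized to ACTB, GAPDH, POLR2A, fitted bidirectionally versus DMSO.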

[13] = read-out: ABC Transporter (ABCC2), ABCC2 (gene 1244); test: LTEA_HepaRG_ABCC2: Life Technologies and Expression Analysis (LTEA) Assay for ABC Transporter (ABCC2) using HepaRG (AID 2283464)
Summary of the method: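 qRT-PCR (TaqMan, Fluidigm array) read-out of ABCC2 mRNA, normalized to three housekeeping genes. Differentiated HepaRG cells were treated 48 h in serum-free induction medium with 8-point half-log series from 100 uM in 0.5% DMSO; curves fitted bidirectionally relative to DMSO.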

[14] = read-out: Broad substrate specificity ATP-binding cassette transporter ABCG2 (Homo sapiens) (UniProt Q9UNQ0); test: LTEA_HepaRG_ABCG2: Life Technologies and Expression Analysis (LTEA) Assay for ABC Transporter (ABCG2) using HepaRG (AID 2283465)
Summary of the method: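 Differentiated HepaRG cells were exposed for 48 h in serum-free induction medium to 8 half-log concentrations, top 100 uM, in 0.5% DMSO. ABCG2 mRNA was measured by qRT-PCR, normalized to ACTB, GAPDH and POLR2A, with bidirectional fitting versus DMSO.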

[15] = read-out: ATP-citrate lyase (ACLY), ACLY (gene 47); test: LTEA_HepaRG_ACLY: Life Technologies and Expression Analysis (LTEA) Assay for ATP-citrate lyase (ACLY) using HepaRG (AID 2283466)
Summary of the method: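 Differentiated HepaRG cells exposed 48 h in serum-free induction medium to eight half-log concentrations up to 100 uM in 0.5% DMSO, duplicates. Transcript measured by Fluidigm TaqMan qRT-PCR, normalized to ACTB, GAPDH, POLR2A; bidirectional fit versus DMSO.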

[16] = read-out: Peroxisomal acyl-coenzyme A oxidase 1 (ACOX1) gene, ACOX1 (gene 51); test: LTEA_HepaRG_ACOX1: Life Technologies and Expression Analysis (LTEA) Assay for Peroxisomal acyl-coenzyme A oxidase 1 (ACOX1) gene using HepaRG (AID 2283467)
Summary of the method: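 HepaRG cells, plated 48 h then switched to serum-free induction medium, were exposed in duplicate for 48 h to 8-point half-log concentrations up to 100 uM in 0.5% DMSO. ACOX1 mRNA was measured by qRT-PCR, normalized to ACTB/GAPDH/POLR2A, and fitted bidirectionally versus DMSO.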

[17] = read-out: Alkaline Phosphatase, Placental (ALPP) gene, ALPP (gene 250); test: LTEA_HepaRG_ALPP: Life Technologies and Expression Analysis (LTEA) Assay for Alkaline Phosphatase, Placental (ALPP) gene using HepaRG (AID 2283468)
Summary of the method: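 qRT-PCR readout of ALPP mRNA (Fluidigm TaqMan), normalized to ACTB/GAPDH/POLR2A, after 48 h chemical exposure of HepaRG cells; 8-point half-log series, top 100 uM, 0.5% DMSO vehicle. Bidirectional curve fit versus DMSO baseline.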

[18] = read-out: Bcl-2 (BAD) gene, BAD (gene 572); test: LTEA_HepaRG_BAD: Life Technologies and Expression Analysis (LTEA) Assay for Bcl-2 (BAD) gene using HepaRG (AID 2283469)
Summary of the method: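 Differentiated HepaRG cells were exposed in duplicate in 0.5% DMSO for 48 h to eight-point half-log concentrations up to 100 uM. BAD mRNA was measured by Fluidigm TaqMan qRT-PCR, normalized to ACTB, GAPDH and POLR2A, and fitted bidirectionally against DMSO.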

[19] = read-out: Bcl-2 (BAX) gene, BAX (gene 581); test: LTEA_HepaRG_BAX: Life Technologies and Expression Analysis (LTEA) Assay for Bcl-2 (BAX) gene using HepaRG (AID 2283470)
Summary of the method: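 HepaRG (human liver), 48 h exposure, duplicate wells. 8-pt curve, half-log from 100 uM, 0.5% DMSO. BAX transcript by TaqMan qRT-PCR; ACTB/GAPDH/POLR2A normalization; gain or loss vs DMSO baseline.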

Measured: AC50

Broad substrate specificity ATP-binding cassette transporter ABCG2 (Homo sapiens), sequence (Q9UNQ0 whole entry, looked up): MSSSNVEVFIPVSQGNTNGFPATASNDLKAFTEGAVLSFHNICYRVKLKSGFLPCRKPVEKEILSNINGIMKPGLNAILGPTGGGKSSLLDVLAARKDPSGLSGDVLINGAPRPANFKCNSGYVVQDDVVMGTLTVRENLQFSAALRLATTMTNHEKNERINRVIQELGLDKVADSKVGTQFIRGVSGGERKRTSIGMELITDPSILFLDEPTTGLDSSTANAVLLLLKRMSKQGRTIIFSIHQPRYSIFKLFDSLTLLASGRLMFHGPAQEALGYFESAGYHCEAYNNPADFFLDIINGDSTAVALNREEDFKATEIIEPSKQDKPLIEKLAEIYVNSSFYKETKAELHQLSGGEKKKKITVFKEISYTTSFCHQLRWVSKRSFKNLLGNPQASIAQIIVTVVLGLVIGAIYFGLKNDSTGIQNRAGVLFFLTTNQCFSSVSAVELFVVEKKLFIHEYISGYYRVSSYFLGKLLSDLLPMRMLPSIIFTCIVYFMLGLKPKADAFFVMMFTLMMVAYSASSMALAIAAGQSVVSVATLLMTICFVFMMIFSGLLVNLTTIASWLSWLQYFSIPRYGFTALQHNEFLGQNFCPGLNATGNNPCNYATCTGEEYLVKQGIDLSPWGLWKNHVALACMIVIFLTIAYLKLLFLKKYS

CCCCOC(=O)CC(CC(=O)OCCCC)(OC(C)=O)C(=O)OCCCC
inactive: [1] | [2] | [3] | [4] | [5] | [6] | [7] | [8] | [9] | [10] | [11] | [12] | [13] | [14] | [15] | [16] | [17] | [18] | [19]

Cc1oc2c(NC(=O)c3c(Cl)cccc3Cl)cccc2c1C(C)(C)O
inactive: [1] | [5] | [6] | [7] | [8] | [14] | [18]
active: [2] 29.3 µM | [3] 37.2 µM | [4] 8.74 µM | [9] 80.5 µM | [10] 75.6 µM | [11] 16.1 µM | [12] 23.8 µM | [13] 33.8 µM | [15] 29.6 µM | [16] 30 µM | [17] 50 µM | [19] 85.9 µM
